Bioassay records deposited in PubChem BioAssay by several laboratories.
Insulin prom up – MIN6 insulin promoter up-regulation | 0.3% of 190,000 active | AID 1625 | MIN6 insulin promoter-GFP reporter, high-content imaging; stronger effect = higher value | z-score at 5 µM;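 active means z-score above 3 at 5 µM with at least 500 cells counted in the well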
L major viab – Leishmania major promastigote growth inhibition; Leishmania major promastigotes, resazurin fluorescence viability; inhibition, % at 10 µM; 9% of 200,000 active; in the data active means inhibition above about 50%;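 further: promastigotes grown with compound for 44 hours at 28 °C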
PTEN del growth – growth suppressors of cells with PTEN tumor suppressor deletion; HCT116 PTEN-null viability, CellTiter-Glo, 60 h; stronger effect = lower value; viability, % at 10 µM; 1.2% of 140,000 active;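 active means viability at or below a set limit, 4 SD under the median of all tested compounds, cut at about 3.7% in these data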;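 further: PTEN knockout HCT116 line with beta catenin targeted HCT116 as companion control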
Autophagy HCS – alters autophagy in cells. MEF GFP-LC3 puncta imaging; test concentration mostly 10 µM. calls only at 10 µM (by protocol). 0.98% of 190,000 active;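 active means percentage of spot-positive cells more than 3 SD above its plate mean, without a fluorescence outlier flag or 80% toxicity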;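 further: spot-positive cell cutoff set from DMSO-treated cells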
bCat KO growth – beta-catenin-lacking colon tumor cell growth suppression. 1.5% of 140,000 active. HCT116 beta-catenin knockout viability, CellTiter-Glo, 60 h; stronger effect = lower value. AID 818. viability, % at 10 µM;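 active means viability at or under a set limit, the compound median less 4 SD, cut at about 6% in these data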;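 further: 0% = Hyamine 1622 control at 20 µM and 100% = untreated cell control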
INS promoter inh – TRM-6 insulin promoter activity inhibition; TRM-6 cells (human fetal islet line), insulin promoter-eGFP reporter, imaging; reporter expression induced with tamoxifen; inhibition, % at 2 µM; 0.9% of 130,000 active;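 active means inhibition above the mean plus 3 SD, with well images judged a real hit on visual review, cut at about 60% in these data, passing the limit was not always enough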
* hit, by the source's call. Most compounds without a hit are left out; they make up all but 9.6% or so of the library.

What do the screens show for `Cc1cc(NS(=O)(=O)c2ccccc2)c(C)c(Cl)c1O`?
Insulin prom up: -0.13; PTEN del growth: 2.2*; bCat KO growth: 2.3*

Results for CC(C)(C)C(O)(CC#CCN1CCCC1)c1ccccc1 (stereo unspecified) ?
Insulin prom up: -0.14; L major viab: 69.2*; Autophagy HCS: inactive

How did COc1ccc(-c2ncncc2-c2csc(C)n2)c(O)c1 do in these assays?
Insulin prom up: 0.24; L major viab: 5.2; PTEN del growth: 105.0; Autophagy HCS: active; bCat KO growth: 108.6; INS promoter inh: 37.9

Results for CCOC(=O)c1cc(=O)n2nc(-c3ccc(C)cc3)nc2s1 ?
Insulin prom up: -0.05; L major viab: 0.5; PTEN del growth: 91.3; Autophagy HCS: inactive; bCat KO growth: 91.8; INS promoter inh: 36.4

Results for Cc1cc(/C=N/NC(N)=O)c(C)n1-c1ccc(F)cc1 ?
L major viab: -3.1; Autophagy HCS: inactive

How did S=C(NCC1CCCO1)Nc1ccc(Nc2ccccc2)cc1 (stereo unspecified) do in these assays?
Insulin prom up: -0.08; L major viab: 14.9; Autophagy HCS: inactive

Results for COC(=O)c1cc(NC(=O)c2ccccc2)c(=O)oc1C ?
Insulin prom up: 0.05; L major viab: -7.6; Autophagy HCS: inactive

How did COc1ccc(C2=CSC3=NNC4(CCCCC4)NN23)cc1 do in these assays?
Insulin prom up: -0.11; L major viab: 67.5*; Autophagy HCS: inactive; INS promoter inh: -8.3

How did C(#CCN1CCOCC1)COC(c1ccccc1)c1ccccc1 do in these assays?
L major viab: 16.8; PTEN del growth: 88.4; Autophagy HCS: inactive; bCat KO growth: 104.6; INS promoter inh: -188.4

Results for COCCNC(=S)N/N=C(\C)c1ccccc1O ?
Insulin prom up: -3.15; L major viab: -3.6; PTEN del growth: 8.2; Autophagy HCS: inactive; bCat KO growth: 4.2*; INS promoter inh: -330.8

How did COc1cccc(OC)c1C(=O)Nc1cc(C)nn1-c1nc2ccccc2[nH]1 do in these assays?
Insulin prom up: -1.32; L major viab: 65.8*; Autophagy HCS: inactive; INS promoter inh: 68.4*

What do the screens show for `COc1ccc(NC(=S)N2CCC(c3nc4ccc(Cl)cc4[nH]3)CC2)c(OC)c1`?
Insulin prom up: 2.54; L major viab: -0.3; PTEN del growth: 74.5; Autophagy HCS: inactive; bCat KO growth: 76.6

Results for O=C1C(NS(=O)(=O)c2ccccc2)=C(N2CCN(c3ccc(F)cc3)CC2)C(=O)c2ccccc21 ?
Insulin prom up: -0.24

How did CCCn1c(NC(=O)c2cccc(C)c2C)nc2ccccc21 do in these assays?
Insulin prom up: -1.14; L major viab: 98.2*; PTEN del growth: 10.4; Autophagy HCS: inactive; bCat KO growth: 15.8; INS promoter inh: -43.8

How did CCOC(=O)C(=Cc1cn(C)c2ccc(S(=O)(=O)N(C)C)cc12)C(=O)OCC do in these assays?
Insulin prom up: 0.4; L major viab: 15.4; Autophagy HCS: inactive; INS promoter inh: 57.1

How did Cc1ccc(C)c2[nH]c(=O)c(CN(CC3CCCO3)C(=S)NCc3ccco3)cc12 (stereo unspecified) do in these assays?
Insulin prom up: -0.73

What do the screens show for `Cc1cc(C(F)(F)F)c(C#N)c(SCC(=O)Nc2nc3ccccc3s2)n1`?
Insulin prom up: 1.8; L major viab: 3.7; PTEN del growth: 48.3; Autophagy HCS: active; bCat KO growth: 69.5

Results for N#Cc1cc2ccc(N3CCOCC3)cc2cc1C#N ?
Insulin prom up: -0.15; L major viab: 98.8*; PTEN del growth: 71.8; Autophagy HCS: inactive; bCat KO growth: 78.9; INS promoter inh: 55.0

What do the screens show for `O=C(CNC(=O)c1ccco1)Nc1cc(Cl)ccc1N1CCOCC1`?
Insulin prom up: -0.1; L major viab: -2.6; PTEN del growth: 78.5; Autophagy HCS: inactive; bCat KO growth: 83.4; INS promoter inh: -18.2

What do the screens show for `Cc1cc(C)c(NC(=S)N(CCCN2CCN(C)CC2)Cc2cccs2)c(C)c1`?
Insulin prom up: -0.48; L major viab: 18.2; Autophagy HCS: inactive; INS promoter inh: 6.7

Results for O=[N+]([O-])c1cc2c(cc1/C=N/Nc1nc(N3CCCC3)nc(N3CCCC3)n1)OCO2 ?
Insulin prom up: -0.67; L major viab: 75.7*; PTEN del growth: 92.1; Autophagy HCS: inactive; bCat KO growth: 88.5; INS promoter inh: -40.7

Results for COc1ccc(NC(=O)C(Cc2ccccc2)n2cccc2)cc1 (stereo unspecified) ?
Insulin prom up: -0.04

What do the screens show for `COC(=O)CN(C(=O)CSc1nnc(-c2cccc(OC)c2)o1)c1ccc(OC)cc1`?
L major viab: -3.8; PTEN del growth: 111.9; Autophagy HCS: inactive; bCat KO growth: 99.5; INS promoter inh: 45.5

What do the screens show for `Clc1ccc(COc2cccc(CNCc3ccncc3)c2)cc1`?
Insulin prom up: -2.32; L major viab: 94.0*; Autophagy HCS: inactive

Results for CCC(Sc1nc2cc3c(cc2c(=O)n1Cc1ccco1)OCO3)C(=O)Nc1cccc(OC)c1 (stereo unspecified) ?
Insulin prom up: 0.13; L major viab: 95.7*; PTEN del growth: 1.7*; Autophagy HCS: active; bCat KO growth: 1.7*; INS promoter inh: 42.4

What do the screens show for `CC(=O)c1c(C)[nH]c(C(=O)OCC(=O)Nc2cccc(S(=O)(=O)N3CCCC3)c2)c1C`?
Insulin prom up: -0.39; L major viab: -2.9; PTEN del growth: 79.9; Autophagy HCS: inactive; bCat KO growth: 74.8

Results for Cc1ccccc1N(CC(=O)NCc1ccc2c(c1)OCO2)C(=O)CCC(=O)Nc1ccccn1 ?
Insulin prom up: -0.51; L major viab: 61.1*; PTEN del growth: 95.2; Autophagy HCS: inactive; bCat KO growth: 101.8

What do the screens show for `CCn1c(=O)c([N+](=O)[O-])c(N2CCN(Cc3ccc4c(c3)OCO4)CC2)c2ccccc21`?
Insulin prom up: -0.75

What do the screens show for `Cc1ccccc1NC1=C(Cl)C(=O)OC1NC(=O)c1ccccc1` (stereo unspecified)?
L major viab: 3.7; PTEN del growth: 95.5; Autophagy HCS: inactive; bCat KO growth: 89.7; INS promoter inh: 10.0

What do the screens show for `CCOC(=O)c1c(C)nc2sc(C(N)=O)c(N)c2c1-c1ccc(OC)cc1`?
Insulin prom up: 0.9; L major viab: 93.9*; PTEN del growth: 110.1; Autophagy HCS: inactive; bCat KO growth: 106.5; INS promoter inh: -6.7
